Assay results reported in PubChem BioAssay (NCATS).
Results filed as inconclusive are left out. Unless noted, calls come from the whole dose curve; as a rule, active = well fitted curve in either direction with a large enough effect (not every such curve was filed as active); inconclusive = small, poorly fitted or top-dose-only effect, or another doubt; inactive = flat fitted curve, though single readings scatter.

Tests used:
[1] = AP1 Signaling Pathway (AID 357); conditions: ME-180 AP-1-bla reporter, EGF-induced, beta-lactamase ratio, 5 h; at 17.2 µM (top of the series) unless noted;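 note: ME-180 reporter cells stimulated with EGF at its EC50 level; % is set by controls: 0 for no effect and ±100 for the full control effect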
In short: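 In this screen, ME-180 cells in Opti-MEM with 0.5% dialyzed FBS received EC50 EGF and compound titrations for 5 h. AP-1 reporter beta-lactamase was detected via CCF4 ratio, giving AC50 for positive and negative modulators.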

[2] = Stat Signaling Pathway (AID 446); conditions: ME-180 (cervical carcinoma) SIE beta-lactamase reporter, IL-6 stimulated, 5 h; at 17.2 µM (top of the series) unless noted;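 note: ME-180 cervical cancer cells given 40 pM IL-6 alongside compound; SIE-controlled beta-lactamase reporter measured as 460/530 nm FRET emission ratio; % is set by controls: 0 for no effect and ±100 for the full control effect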
In short: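 FRET read-out (405 nm excitation, 460/530 nm emission) of a beta-lactamase reporter under a STAT-inducible element in ME-180 cervical carcinoma cells. Cells with compound receive 40 pM IL-6 for 5 h. Values are normalised to AC90 stimulation and AC90 JAK-inhibitor controls.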

[3] = target: Glucocorticoid receptor (Homo sapiens) (UniProt P04150); experiment: GR-GFP Redistribution (AID 450;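 active = compounds whose dose series gives a full or clear partial fitted curve of increased nuclear translocation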; note: potency is the fitted concentration of half-maximal effect)
Sequence of Glucocorticoid receptor (Homo sapiens) (P04150 whole entry, looked up): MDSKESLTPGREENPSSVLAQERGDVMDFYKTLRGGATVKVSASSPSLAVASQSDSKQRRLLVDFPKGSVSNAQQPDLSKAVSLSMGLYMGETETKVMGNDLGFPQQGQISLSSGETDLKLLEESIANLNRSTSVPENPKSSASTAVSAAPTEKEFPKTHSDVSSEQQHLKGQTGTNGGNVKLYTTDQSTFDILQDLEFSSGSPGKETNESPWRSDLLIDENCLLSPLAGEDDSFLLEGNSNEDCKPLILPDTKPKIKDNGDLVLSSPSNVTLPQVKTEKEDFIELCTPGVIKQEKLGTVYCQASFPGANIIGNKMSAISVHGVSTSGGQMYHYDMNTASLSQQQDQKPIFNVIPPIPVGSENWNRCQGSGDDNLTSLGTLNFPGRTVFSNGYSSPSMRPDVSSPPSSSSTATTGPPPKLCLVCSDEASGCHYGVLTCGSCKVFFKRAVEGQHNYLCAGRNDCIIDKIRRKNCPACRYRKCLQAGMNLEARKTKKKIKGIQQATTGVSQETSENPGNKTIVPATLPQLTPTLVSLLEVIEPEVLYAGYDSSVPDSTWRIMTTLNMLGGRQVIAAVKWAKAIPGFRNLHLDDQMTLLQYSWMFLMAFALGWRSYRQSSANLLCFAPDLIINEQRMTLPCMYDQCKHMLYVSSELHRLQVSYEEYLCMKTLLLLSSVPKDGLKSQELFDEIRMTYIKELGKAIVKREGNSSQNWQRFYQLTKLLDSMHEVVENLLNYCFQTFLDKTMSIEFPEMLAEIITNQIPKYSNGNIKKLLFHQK

COc1cc(C(=O)NCC(=O)n2nc(C)cc2C)cc(OC)c1OC
inactive: activity change, negative = inhibition [1] 0.479% | activity, negative = inhibition [2] 0.715% | Potency [3] > 20.6 µM

CC(NC(=O)OC(C)(C)C)C(=O)Oc1ccc2ccc(=O)oc2c1 (configuration not stated)
inactive: activity change, negative = inhibition [1] 24.1% | activity, negative = inhibition [2] 10.7% | Potency [3] > 20.6 µM

CCn1cc(C(=O)NCCc2ccccc2)c(=O)c2cc(F)c(N3CCN(C)CC3)cc21
inactive: activity change, negative = inhibition [1] -9.7% | activity, negative = inhibition [2] -5.45% | Potency [3] > 20.6 µM

C[C@]12CC[C@@H]3c4ccc(O)cc4CC[C@H]3[C@@H]1CC[C@@H]2OC(=O)CCC(=O)O
inactive: activity change, negative = inhibition [1] -5.44% | activity, negative = inhibition [2] -12.1% | Potency [3] > 20.6 µM

COc1ccc(Nc2cc(C)nc3ccccc23)cc1
inactive: activity change, negative = inhibition [1] 10.5% | activity, negative = inhibition [2] 5.77% | Potency [3] > 20.6 µM

CCc1nc(NC2CCCCC2)c(C#N)c2c1COC(C)(C)C2
inactive: activity change, negative = inhibition [1] 7.15% | activity, negative = inhibition [2] 7.37% | Potency [3] > 20.6 µM

COc1nc(NS(=O)(=O)c2ccc(C)cc2)nc(C)c1Cl
inactive: activity change, negative = inhibition [1] 6.72% | activity, negative = inhibition [2] -5.69% | Potency [3] > 20.6 µM

CCOc1ccccc1N1CCN(c2nc3ccccc3nc2C(C#N)C(=O)OC(C)C)CC1 (configuration not stated)
inactive: activity change, negative = inhibition [1] 16.5% | activity, negative = inhibition [2] -13.8% | Potency [3] > 20.6 µM

O=C(c1ccccc1F)N1CCC(N2CCCCCC2)CC1
inactive: activity change, negative = inhibition [1] -3.96% | activity, negative = inhibition [2] 2.78% | Potency [3] > 20.6 µM

O=c1[nH]c(=O)n(Cc2ccco2)c2c1C(C(F)(F)F)(C(F)(F)F)N=C(c1ccco1)N2
inactive: activity change, negative = inhibition [1] 3.52% | activity, negative = inhibition [2] -26.4% | Potency [3] > 20.6 µM

C=CCOc1ccc(/C(O)=C2\C(=O)C(=O)N(CCN(C)C)C2c2cccs2)cc1 (configuration not stated)
inactive: activity change, negative = inhibition [1] -5.42% | activity, negative = inhibition [2] -3.79% | Potency [3] > 20.6 µM

CN1CCN(CC(=O)Nc2nc(-c3ccccc3)cs2)CC1
inactive: activity change, negative = inhibition [1] 9.16% | activity, negative = inhibition [2] -4.84% | Potency [3] > 20.6 µM

COc1cccc(-c2nc(N3CCC(C)CC3)c3ccccc3n2)c1O
inactive: activity change, negative = inhibition [1] 16.6% | activity, negative = inhibition [2] 5.63% | Potency [3] > 20.6 µM

C=CCN(CC=C)c1nc2ccccc2nc1C(C#N)C(=O)OC(C)C (configuration not stated)
inactive: activity change, negative = inhibition [1] -13.3% | activity, negative = inhibition [2] -28.3% | Potency [3] > 20.6 µM

C=CCOc1nc2c(c(=O)n(C)c(=O)n2C)n1Cc1c(Cl)cccc1Cl
inactive: activity change, negative = inhibition [1] 0.413% | activity, negative = inhibition [2] 3.61% | Potency [3] > 20.6 µM

c1ccc2c(NCC3CCCO3)nc(-c3ccncc3)nc2c1 (configuration not stated)
inactive: activity change, negative = inhibition [1] -9.19% | activity, negative = inhibition [2] 4.85% | Potency [3] > 20.6 µM

CCCCc1c(C)c2ccc(OCC(C)=O)cc2oc1=O
inactive: activity change, negative = inhibition [1] -16.2% | activity, negative = inhibition [2] -0.63% | Potency [3] > 20.6 µM

CCCCNC(=O)C(C#N)c1nc2ccccc2nc1N1CCN(c2ccccc2F)CC1 (configuration not stated)
inactive: activity change, negative = inhibition [1] -4.46% | activity, negative = inhibition [2] 0.859% | Potency [3] > 20.6 µM

CC(C)C1=C2OC(N)=C(C#N)C(C#N)=C2C(C)CC1 (configuration not stated)
inactive: activity change, negative = inhibition [1] -2.44% | activity, negative = inhibition [2] 5.25% | Potency [3] > 20.6 µM

CCOC(=O)CSc1nnc2n(C3CCCCC3)c(=O)c3c4c(sc3n12)CCCC4
inactive: activity change, negative = inhibition [1] -9.49% | activity, negative = inhibition [2] -21.4% | Potency [3] > 20.6 µM

c1ccc(N2CCN(c3nc(NCc4ccco4)c4ccccc4n3)CC2)cc1
inactive: activity change, negative = inhibition [1] -16.8% | activity, negative = inhibition [2] -28% | Potency [3] > 20.6 µM

CCOc1cccc(-c2nnc3sc(-c4cc(OC)c(OC)c(OC)c4)nn23)c1
inactive: activity change, negative = inhibition [1] 3.58% | activity, negative = inhibition [2] -10.4% | Potency [3] > 20.6 µM

CCOC(=O)c1nc2nc(C)c(Cl)c(=O)n2[nH]1
inactive: activity change, negative = inhibition [1] -6.21% | activity, negative = inhibition [2] 5.64% | Potency [3] > 20.6 µM

COc1ccc(C(=O)Nc2cccnc2)cc1C(=O)Nc1cccnc1
inactive: activity change, negative = inhibition [1] 3.61% | activity, negative = inhibition [2] -4.76% | Potency [3] > 20.6 µM

Nc1nnnn1/N=C/c1ccco1
inactive: activity change, negative = inhibition [1] 2.89% | activity, negative = inhibition [2] -1.38% | Potency [3] > 20.6 µM

CC(C)c1nc2sc3c(c2c(=O)o1)CCCC3
inactive: activity change, negative = inhibition [1] -7.93% | activity, negative = inhibition [2] 2.63% | Potency [3] > 20.6 µM

CCOC(=O)C1=C(N)c2ccccc2CC1C(C)C (configuration not stated)
inactive: activity change, negative = inhibition [1] -3.93% | activity, negative = inhibition [2] -8.13% | Potency [3] > 20.6 µM

CCOC(=O)CSC1=C(C#N)C(=O)NC2(CCCCC2)S1
inactive: activity change, negative = inhibition [1] -9.68% | activity, negative = inhibition [2] 8.1% | Potency [3] > 20.6 µM

COCc1[nH]nc2c1C(c1ccc(OC)cc1)C(C#N)=C(N)O2 (configuration not stated)
inactive: activity change, negative = inhibition [1] 2.89% | activity, negative = inhibition [2] -11.4% | Potency [3] > 20.6 µM
